Assay in all cases: DAPPL (digital affinity profiling via proximity ligation, sequencing); 10 mM Tris-HCl pH 7.5, 50 mM NaCl, 1 mM DTT, 4% glycerol, room temperature, 30 min; GST-TFs on glutathione beads, 16-mer random dsDNA library, 0.1% formaldehyde crosslink after washing; high values mean tight binding
What all share (conditions): protein: recombinant; tags: N-terminal GST; dsDNA, one strand shown

In one test the target is T1, FLI1 (Homo sapiens, UniProt Q01543 1-452).
T1 sequence: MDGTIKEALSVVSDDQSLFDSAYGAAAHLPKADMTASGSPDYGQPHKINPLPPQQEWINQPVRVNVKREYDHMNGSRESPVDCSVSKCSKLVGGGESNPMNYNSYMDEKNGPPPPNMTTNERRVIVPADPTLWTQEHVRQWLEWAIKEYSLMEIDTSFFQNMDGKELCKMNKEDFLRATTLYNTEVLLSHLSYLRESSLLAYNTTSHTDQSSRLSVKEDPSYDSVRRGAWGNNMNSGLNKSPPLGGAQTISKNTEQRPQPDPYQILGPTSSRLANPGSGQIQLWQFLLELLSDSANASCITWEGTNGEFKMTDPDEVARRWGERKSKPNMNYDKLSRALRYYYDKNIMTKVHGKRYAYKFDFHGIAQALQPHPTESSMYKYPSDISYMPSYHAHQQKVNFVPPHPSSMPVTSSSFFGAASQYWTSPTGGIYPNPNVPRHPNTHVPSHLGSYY
Put shortly: (§1)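 Human transcription factors carrying a GST fusion were produced in yeast, bound to glutathione beads, tagged with DNA barcodes and pooled together with a tag-only sample. Each pool was held with 200 nmole of a random double-stranded 16-mer DNA library in Tris/NaCl/DTT/glycerol buffer for 30 min at room temperature, then washed, crosslinked in 0.1% formaldehyde, proximity-ligated with BsaI/T4 ligase (1 h, 37 °C), PCR-amplified and sequenced on an Illumina NextSeq500. Binding signal is the read frequency of each hexamer for a given factor divided by its frequency in the tag-only sample.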

Another test concerns the target T2, ELK1 (Homo sapiens, UniProt P19419 1-428).
T2 sequence: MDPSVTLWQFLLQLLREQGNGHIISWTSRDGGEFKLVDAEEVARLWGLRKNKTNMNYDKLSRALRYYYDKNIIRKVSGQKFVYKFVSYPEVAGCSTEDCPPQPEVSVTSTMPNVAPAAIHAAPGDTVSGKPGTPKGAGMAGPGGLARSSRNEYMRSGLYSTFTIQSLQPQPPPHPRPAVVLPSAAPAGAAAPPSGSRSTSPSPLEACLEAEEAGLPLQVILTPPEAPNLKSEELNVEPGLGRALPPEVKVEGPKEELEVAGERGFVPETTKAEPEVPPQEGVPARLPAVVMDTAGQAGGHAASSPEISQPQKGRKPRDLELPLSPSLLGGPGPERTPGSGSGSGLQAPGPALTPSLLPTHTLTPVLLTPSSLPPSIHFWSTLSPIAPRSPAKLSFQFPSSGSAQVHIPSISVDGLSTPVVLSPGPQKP
An outline of the steps: as §1

A further test addresses T3, GABPA (Homo sapiens, UniProt Q06546 1-454).
T3 sequence: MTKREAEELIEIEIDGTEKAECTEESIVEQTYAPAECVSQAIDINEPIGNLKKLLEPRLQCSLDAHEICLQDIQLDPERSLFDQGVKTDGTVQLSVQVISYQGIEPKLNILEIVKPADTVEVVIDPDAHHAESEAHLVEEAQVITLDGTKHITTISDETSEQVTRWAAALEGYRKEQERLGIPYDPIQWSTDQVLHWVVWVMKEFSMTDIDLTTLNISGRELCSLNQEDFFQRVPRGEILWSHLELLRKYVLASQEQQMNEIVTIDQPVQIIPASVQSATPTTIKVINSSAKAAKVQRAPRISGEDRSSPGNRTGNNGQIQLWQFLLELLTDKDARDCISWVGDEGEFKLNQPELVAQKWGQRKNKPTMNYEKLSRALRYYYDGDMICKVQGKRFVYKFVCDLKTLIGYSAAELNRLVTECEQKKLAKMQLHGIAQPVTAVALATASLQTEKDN
Put shortly: as §1

For a further test, the target named is T4, ERG (Homo sapiens, UniProt P11308 1-479).
T4 sequence: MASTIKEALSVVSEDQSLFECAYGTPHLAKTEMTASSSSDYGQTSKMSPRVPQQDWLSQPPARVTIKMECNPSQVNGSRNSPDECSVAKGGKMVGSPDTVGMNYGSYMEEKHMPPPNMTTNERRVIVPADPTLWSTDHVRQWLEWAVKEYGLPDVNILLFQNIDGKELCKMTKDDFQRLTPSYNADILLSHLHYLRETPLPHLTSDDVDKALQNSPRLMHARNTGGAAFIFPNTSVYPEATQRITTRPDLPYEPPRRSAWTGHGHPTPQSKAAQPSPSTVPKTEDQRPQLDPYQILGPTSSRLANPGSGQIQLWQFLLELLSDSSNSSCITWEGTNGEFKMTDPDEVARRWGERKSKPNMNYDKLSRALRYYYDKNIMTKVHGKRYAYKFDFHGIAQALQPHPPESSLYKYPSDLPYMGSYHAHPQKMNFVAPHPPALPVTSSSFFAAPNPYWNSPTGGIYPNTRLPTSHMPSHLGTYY
An outline of the steps:
as §1

Another test concerns the target ELF1 (Homo sapiens, UniProt P32519 1-619). Put shortly:
as §1

For the next test, the target named is T5, EHF (Homo sapiens, UniProt Q9NZC4 1-300).
T5 sequence: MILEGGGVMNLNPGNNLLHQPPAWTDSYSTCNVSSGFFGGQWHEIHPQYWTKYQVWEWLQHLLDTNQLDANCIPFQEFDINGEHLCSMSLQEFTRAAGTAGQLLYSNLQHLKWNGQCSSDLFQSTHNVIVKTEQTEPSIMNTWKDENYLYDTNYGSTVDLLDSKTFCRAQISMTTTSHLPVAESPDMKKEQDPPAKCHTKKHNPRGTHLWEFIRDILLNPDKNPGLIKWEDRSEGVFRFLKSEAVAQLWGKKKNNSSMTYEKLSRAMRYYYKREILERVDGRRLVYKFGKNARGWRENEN
Put shortly: as §1

For a further test, the target named is SPI1 (Homo sapiens, UniProt P17947 1-270). An outline of the steps: as §1
For the next test, the target named is SPIB (Homo sapiens, UniProt Q01892 1-262). An outline of the steps: as §1
The target in another test is T6, ELK3 (Homo sapiens, UniProt P41970 1-407).
T6 sequence: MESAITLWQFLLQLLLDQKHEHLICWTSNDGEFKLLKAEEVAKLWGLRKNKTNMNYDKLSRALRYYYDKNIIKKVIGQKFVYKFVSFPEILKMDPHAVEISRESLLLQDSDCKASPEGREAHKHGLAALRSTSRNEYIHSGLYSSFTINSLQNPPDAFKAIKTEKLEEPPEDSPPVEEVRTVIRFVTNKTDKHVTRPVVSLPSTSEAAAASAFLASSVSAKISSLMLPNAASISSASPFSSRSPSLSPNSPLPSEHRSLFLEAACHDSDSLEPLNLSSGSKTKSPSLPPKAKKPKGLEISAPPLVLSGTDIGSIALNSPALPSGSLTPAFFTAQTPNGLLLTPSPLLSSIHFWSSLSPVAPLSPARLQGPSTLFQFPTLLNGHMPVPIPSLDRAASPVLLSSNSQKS
Put shortly: as §1

SPIB, sequence (Q01892 whole entry): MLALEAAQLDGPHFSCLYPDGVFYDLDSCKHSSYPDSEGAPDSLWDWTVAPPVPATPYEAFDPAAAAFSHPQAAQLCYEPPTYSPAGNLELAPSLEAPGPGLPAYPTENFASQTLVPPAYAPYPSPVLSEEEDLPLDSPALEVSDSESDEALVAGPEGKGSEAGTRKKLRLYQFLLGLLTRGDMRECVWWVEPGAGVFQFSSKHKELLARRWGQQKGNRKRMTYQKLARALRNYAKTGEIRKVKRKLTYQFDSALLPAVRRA
ELF1, sequence (P32519 whole entry): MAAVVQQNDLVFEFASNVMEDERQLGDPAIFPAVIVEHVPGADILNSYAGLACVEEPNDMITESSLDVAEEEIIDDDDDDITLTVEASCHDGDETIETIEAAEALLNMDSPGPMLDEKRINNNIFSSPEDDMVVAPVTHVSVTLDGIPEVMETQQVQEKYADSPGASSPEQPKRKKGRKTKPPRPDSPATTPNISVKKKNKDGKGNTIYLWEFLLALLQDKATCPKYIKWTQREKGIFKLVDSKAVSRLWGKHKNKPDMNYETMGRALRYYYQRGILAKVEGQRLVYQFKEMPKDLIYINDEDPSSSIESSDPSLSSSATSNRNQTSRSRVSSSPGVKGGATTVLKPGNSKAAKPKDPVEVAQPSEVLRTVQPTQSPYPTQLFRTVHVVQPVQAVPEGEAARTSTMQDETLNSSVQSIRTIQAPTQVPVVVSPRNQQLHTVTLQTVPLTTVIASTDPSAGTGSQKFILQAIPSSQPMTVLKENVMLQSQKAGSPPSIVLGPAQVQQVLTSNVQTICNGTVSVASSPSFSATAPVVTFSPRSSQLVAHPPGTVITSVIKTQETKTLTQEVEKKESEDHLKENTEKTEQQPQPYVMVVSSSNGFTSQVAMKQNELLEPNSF

Take CTGGAT: the binding signal was 1.31 fold enrichment (6-mer frequency, TF over GST control) in the test with FLI1; 1.19 fold enrichment (6-mer frequency, TF over GST control) in the test with ELK1; 1.38 fold enrichment (6-mer frequency, TF over GST control) with GABPA; 1.38 fold enrichment (6-mer frequency, TF over GST control) with ERG; 1.36 fold enrichment (6-mer frequency, TF over GST control) in the test with ELF1; 1.32 fold enrichment (6-mer frequency, TF over GST control) in the test with EHF. Besides, the binding signal with SPI1 is 1.25 fold enrichment (6-mer frequency, TF over GST control); with SPIB it was 1.36 fold enrichment (6-mer frequency, TF over GST control); in the test with ELK3, 1.31 fold enrichment (6-mer frequency, TF over GST control).

For GCTATA, the binding signal in the test with FLI1 was 1.17 fold enrichment (6-mer frequency, TF over GST control); in the test with ELK1 it was 1.11 fold enrichment (6-mer frequency, TF over GST control); with GABPA it was 1.16 fold enrichment (6-mer frequency, TF over GST control); with ERG, 1.16 fold enrichment (6-mer frequency, TF over GST control); in the test with ELF1, 1.19 fold enrichment (6-mer frequency, TF over GST control); with EHF, 1.16 fold enrichment (6-mer frequency, TF over GST control). Also, the binding signal in the test with SPI1 is 1.09 fold enrichment (6-mer frequency, TF over GST control); in the test with SPIB, 1.25 fold enrichment (6-mer frequency, TF over GST control); in the test with ELK3, 1.24 fold enrichment (6-mer frequency, TF over GST control).

For ATATAA, the binding signal with FLI1 was 1.15 fold enrichment (6-mer frequency, TF over GST control); with ELK1 it was 1.22 fold enrichment (6-mer frequency, TF over GST control); with GABPA, 1.2 fold enrichment (6-mer frequency, TF over GST control); with ERG, 1.15 fold enrichment (6-mer frequency, TF over GST control); with ELF1, 1.24 fold enrichment (6-mer frequency, TF over GST control); with EHF it was 1.21 fold enrichment (6-mer frequency, TF over GST control). Besides, the binding signal in the test with SPI1 is 1.1 fold enrichment (6-mer frequency, TF over GST control); with SPIB it was 1.22 fold enrichment (6-mer frequency, TF over GST control); with ELK3, 1.25 fold enrichment (6-mer frequency, TF over GST control).

As for TGTATG, the binding signal in the test with FLI1 is 1.31 fold enrichment (6-mer frequency, TF over GST control); in the test with ELK1, 1.16 fold enrichment (6-mer frequency, TF over GST control); with GABPA, 1.25 fold enrichment (6-mer frequency, TF over GST control); with ERG, 1.14 fold enrichment (6-mer frequency, TF over GST control); with ELF1 it was 1.23 fold enrichment (6-mer frequency, TF over GST control); with EHF, 1.2 fold enrichment (6-mer frequency, TF over GST control). Further, the binding signal with SPI1 is 1.18 fold enrichment (6-mer frequency, TF over GST control); with SPIB, 1.16 fold enrichment (6-mer frequency, TF over GST control); with ELK3 it was 1.22 fold enrichment (6-mer frequency, TF over GST control).

As to CTTCTC, the binding signal in the test with FLI1 was 1.38 fold enrichment (6-mer frequency, TF over GST control); in the test with ELK1 it was 1.39 fold enrichment (6-mer frequency, TF over GST control); with GABPA, 1.39 fold enrichment (6-mer frequency, TF over GST control); with ERG it was 1.3 fold enrichment (6-mer frequency, TF over GST control); in the test with ELF1, 1.41 fold enrichment (6-mer frequency, TF over GST control); in the test with EHF it was 1.37 fold enrichment (6-mer frequency, TF over GST control). For the same sequence, the binding signal with SPI1 is 1.4 fold enrichment (6-mer frequency, TF over GST control); with SPIB, 1.34 fold enrichment (6-mer frequency, TF over GST control); with ELK3, 1.39 fold enrichment (6-mer frequency, TF over GST control).

Turning to CTAATA, the binding signal is 1.21 fold enrichment (6-mer frequency, TF over GST control) in the test with FLI1; 1.15 fold enrichment (6-mer frequency, TF over GST control) with ELK1; 1.13 fold enrichment (6-mer frequency, TF over GST control) in the test with GABPA; 1.17 fold enrichment (6-mer frequency, TF over GST control) in the test with ERG; 1.19 fold enrichment (6-mer frequency, TF over GST control) with ELF1; 1.25 fold enrichment (6-mer frequency, TF over GST control) in the test with EHF. For the same sequence, the binding signal was 1.24 fold enrichment (6-mer frequency, TF over GST control) in the test with SPI1; 1.17 fold enrichment (6-mer frequency, TF over GST control) with SPIB; 1.06 fold enrichment (6-mer frequency, TF over GST control) in the test with ELK3.

For TGGCCT, the binding signal with FLI1 is 1.59 fold enrichment (6-mer frequency, TF over GST control); in the test with ELK1, 1.37 fold enrichment (6-mer frequency, TF over GST control); in the test with GABPA, 1.51 fold enrichment (6-mer frequency, TF over GST control); with ERG, 1.54 fold enrichment (6-mer frequency, TF over GST control); with ELF1, 1.48 fold enrichment (6-mer frequency, TF over GST control); in the test with EHF, 1.5 fold enrichment (6-mer frequency, TF over GST control). In addition, the binding signal in the test with SPI1 was 1.55 fold enrichment (6-mer frequency, TF over GST control); with SPIB it was 1.48 fold enrichment (6-mer frequency, TF over GST control); with ELK3, 1.29 fold enrichment (6-mer frequency, TF over GST control).

Source of the values: publication PMC7862700, “An all-to-all approach to the identification of sequence-specific readers for epigenetic DNA modifications on cytosine”.
